Experimental data reported in PubChem BioAssay (NCATS).
Results filed as inconclusive are left out. The source made the active and inactive calls. Calls come from the whole dose curve; as a rule, active = well fitted curve in the direction sought with a large enough effect; inconclusive = small, poorly fitted or top-dose-only effect, or another doubt; inactive = no such curve, though single readings can be large; an effect the other way counts as inactive or inconclusive.

Columns and labels:
CRL-7250 = normal cell line; test: Cytotoxic Profiling of Annotated Libraries Using Quantitative High-Throughput Screening (AID 1296008); conditions: Five cell lines viability, CellTiter-Glo ATP luminescence, 48-72 h; max response: stronger effect = lower value; note: nearly all actives have a fitted effect of over 60% in size; for max response: % is set by controls: 0 for no effect and ±100 for the full control effect
Method in brief: (§1)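 Cells exposed to compounds for 48 or 72 hr at 37 degrees Celsius. Viability read as ATP-coupled luminescence with CellTiter-Glo after 10 min at room temperature.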

HaCat [1] = test: as above; conditions: Five cell lines viability, CellTiter-Glo ATP luminescence, 48-72 h; max response: stronger effect = lower value
Method in brief: as §1

KB-3-1 = test: as above; conditions: Five cell lines viability, CellTiter-Glo ATP luminescence, 48-72 h; max response: stronger effect = lower value
Method in brief: as §1

NIH3T3 [2] = test: as above; conditions: Five cell lines viability, CellTiter-Glo ATP luminescence, 48-72 h; max response: stronger effect = lower value
Method in brief: as §1

HACAT [3] = test: qHTS assay to identify novel small-molecules to repurpose for Merkel cell carcinoma treatment (AID 1296009); conditions: MCC and control cell lines, CellTiter-Glo viability, 72 h; at 44.8 µM (top of the series) unless noted; note: nearly all actives have a fitted effect of over 60% in size
Method in brief: (§2)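 Cells were treated for 72 hr at 37 degree celsius with compounds in 8- or 11-point dose response. Viability was read by CellTiter-Glo luminescence, normalized to no-cell (cytotoxicity) and DMSO controls.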

NIH3T3 [4] = test: as above; conditions: MCC and control cell lines, CellTiter-Glo viability, 72 h; series mostly up to 44.8 µM
Method in brief: as §2

C33A = test: Primary qHTS to identify gynecologic anti-cancer compounds using libraries of approved drugs and bioactive compounds (AID 1345084); conditions: Gynecologic cancer cell panel viability, ATPlite luminescence, 48 h; series mostly up to 57.5 µM; note: % is set by controls: 0 for no effect and ±100 for the full control effect; nearly all actives have a fitted effect of over 55% in size
Method in brief: (§3)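 Cells, 1,000 per well, plated 16 h, then exposed 48 h at 37 C to compounds. Viability by ATPlite luminescence after 15 min at room temperature.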

CASKI = test: as above; conditions: Gynecologic cancer cell panel viability, ATPlite luminescence, 48 h; series mostly up to 57.5 µM
Method in brief: as §3

Es-2 = test: as above; conditions: Gynecologic cancer cell panel viability, ATPlite luminescence, 48 h; series mostly up to 57.5 µM
Method in brief: as §3

HeLa = test: as above; conditions: Gynecologic cancer cell panel viability, ATPlite luminescence, 48 h; series mostly up to 57.5 µM
Method in brief: as §3

Hek293T = test: as above; conditions: Gynecologic cancer cell panel viability, ATPlite luminescence, 48 h, control line for the selectivity index; series mostly up to 57.5 µM
Method in brief: as §3

JEG-3 = test: as above; conditions: Gynecologic cancer cell panel viability, ATPlite luminescence, 48 h; series mostly up to 57.5 µM
Method in brief: as §3

OV90 = test: as above; conditions: Gynecologic cancer cell panel viability, ATPlite luminescence, 48 h; series mostly up to 57.5 µM
Method in brief: as §3

PA-1 = test: as above; conditions: Gynecologic cancer cell panel viability, ATPlite luminescence, 48 h; series mostly up to 57.5 µM
Method in brief: as §3

CAOV3 = test: as above; conditions: Gynecologic cancer cell panel viability, ATPlite luminescence, 48 h; series mostly up to 57.5 µM
Method in brief: as §3

CCOC(=O)N1CCC(N2CCC[C@@H](NC(=O)c3ccccc3C)C2)CC1
inactive: max response (CRL-7250) -6.33% | outcome (HaCat [1]) | max response (KB-3-1) 8.62% | outcome (NIH3T3 [2]) | outcome (HACAT [3]) | Potency (NIH3T3 [4]) | Potency (C33A) | Potency (CASKI) | Potency (Es-2) | Potency (HeLa) | Potency (Hek293T) | Potency (JEG-3) | Potency (OV90) | Potency (PA-1)

CC1(C)CC[C@]2(C(=O)O)[C@H](O)C[C@]3(C)C(=CCC4[C@@]5(C)CC[C@H](O[C@@H]6O[C@H](CO[C@@H]7OC[C@H](O)[C@H](O)[C@H]7O[C@@H]7OC[C@H](O)[C@H](O)[C@H]7O)[C@@H](O)[C@H](O)[C@H]6O)C(C)(C)C5CC[C@]43C)[C@@H]2C1 (some centres undefined)
inactive: outcome (CRL-7250) | outcome (HaCat [1]) | outcome (KB-3-1) | max response (NIH3T3 [2]) -3.93% | outcome (HACAT [3]) inactive [at 9.27 µM] | activity change, negative = cytotoxicity (C33A) 3.19% [at 11.6 µM] | activity change, negative = cytotoxicity (CAOV3) 6.12% [at 11.6 µM] | activity change, negative = cytotoxicity (CASKI) -7.68% [at 11.6 µM] | activity change, negative = cytotoxicity (Es-2) -0.336% [at 11.6 µM] | activity change, negative = cytotoxicity (HeLa) -1.57% [at 11.6 µM] | activity change, negative = cytotoxicity (Hek293T) -1.34% [at 11.6 µM] | activity change, negative = cytotoxicity (JEG-3) 14% [at 11.6 µM] | activity change, negative = cytotoxicity (OV90) 2.79% [at 11.6 µM] | activity change, negative = cytotoxicity (PA-1) 4.95% [at 11.6 µM]

CCCCC1CCC(c2nc(-c3ccncc3)no2)CC1 (centres undefined)
inactive: max response (CRL-7250) -23.2% | outcome (HaCat [1]) | max response (KB-3-1) -26.8% | max response (NIH3T3 [2]) -3.82% | outcome (HACAT [3]) | Potency (C33A) | Potency (CAOV3) | Potency (CASKI) | Potency (Es-2) | Potency (HeLa) | Potency (Hek293T) | Potency (JEG-3) | Potency (OV90) | Potency (PA-1)

CC1(C)Oc2ncnc(N)c2N=C1c1ccc(C23CCC(CC(=O)O)(CC2)CC3)cc1
inactive: max response (CRL-7250) 1.74% | outcome (HaCat [1]) | max response (KB-3-1) -2.56% | max response (NIH3T3 [2]) -15.7% | outcome (HACAT [3]) | Potency (C33A) | Potency (CAOV3) | Potency (CASKI) | Potency (Es-2) | Potency (HeLa) | Potency (Hek293T) | Potency (JEG-3) | Potency (OV90) | Potency (PA-1)

C/C=C(\C)C(=O)OC1C[C@@]2(COC(C)=O)O[C@H]2/C=C\[C@@]2(C)O[C@@H]2[C@H]2OC(=O)C(COC(C)=O)=C12 (some centres undefined)
inactive: max response (CRL-7250) -2.2% | outcome (HaCat [1]) | max response (KB-3-1) 7.77% | max response (NIH3T3 [2]) 3.22% | outcome (HACAT [3]) inactive [at 17.4 µM] | Potency (C33A) | Potency (CAOV3) | Potency (CASKI) | Potency (Es-2) | Potency (HeLa) | Potency (Hek293T) | Potency (JEG-3) | Potency (OV90) | Potency (PA-1)

COc1c(CCC(=O)O)cccc1O[C@@H]1O[C@H](CO)[C@@H](O)[C@H](O)[C@H]1O
inactive: outcome (CRL-7250) | outcome (HaCat [1]) | max response (KB-3-1) 0.734% | max response (NIH3T3 [2]) 0.319% | outcome (HACAT [3]) | Potency (C33A) | Potency (CAOV3) | Potency (CASKI) | Potency (Es-2) | Potency (HeLa) | Potency (Hek293T) | Potency (JEG-3) | Potency (OV90) | Potency (PA-1)

C[C@@H](NC(=O)c1ccc(C#Cc2cccc(F)c2)cn1)C(C)(C)O
inactive: max response (CRL-7250) -12.8% | outcome (HaCat [1]) | max response (KB-3-1) 7% | max response (NIH3T3 [2]) 2.74% | outcome (HACAT [3]) | Potency (C33A) | Potency (CAOV3) | Potency (CASKI) | Potency (Es-2) | Potency (HeLa) | Potency (Hek293T) | Potency (JEG-3) | Potency (OV90) | Potency (PA-1)

CCCOc1ccc(S(=O)(=O)N2CCN(CCO)CC2)cc1-c1nc2c(CCC)cn(CC)c2c(=O)[nH]1
inactive: max response (CRL-7250) -15% | outcome (HaCat [1]) | max response (KB-3-1) 7.41% | max response (NIH3T3 [2]) 4.33% | outcome (HACAT [3]) | Potency (C33A) | Potency (CAOV3) | Potency (CASKI) | Potency (Es-2) | Potency (HeLa) | Potency (Hek293T) | Potency (JEG-3) | Potency (OV90)

CC12CCC3C1C(c1c(cc(O)c(C(=O)c4ccccc4)c1O)O2)C3(C)C (centres undefined)
inactive: max response (CRL-7250) 3.27% | outcome (HaCat [1]) | max response (KB-3-1) -20.8% | max response (NIH3T3 [2]) -2.16% | outcome (HACAT [3]) | Potency (C33A) | Potency (CAOV3) | Potency (CASKI) | Potency (Es-2) | Potency (HeLa) | Potency (Hek293T) | Potency (JEG-3) | Potency (OV90) | Potency (PA-1)

C/C=C/C1=CC2=C(CO1)C(=O)C(C)(OC(=O)c1c(C)cc(O)cc1OC)C(O)C2 (centres undefined)
inactive: max response (CRL-7250) 3.73% | outcome (HaCat [1]) | max response (KB-3-1) 2.17% | max response (NIH3T3 [2]) 1.21% | outcome (HACAT [3]) | Potency (C33A) | Potency (CAOV3) | Potency (CASKI) | Potency (Es-2) | Potency (HeLa) | Potency (Hek293T) | Potency (JEG-3) | Potency (OV90) | Potency (PA-1)

CCC(C)/C=C(C)/C=C/C1=CC2=C(Cl)C(=O)C(C)(OC(C)=O)C(=O)C2(O)C(OC)O1 (centres undefined)
inactive: outcome (CRL-7250) | outcome (HaCat [1]) | outcome (KB-3-1) | outcome (NIH3T3 [2]) | outcome (HACAT [3]) inactive [at 17.4 µM] | Potency (NIH3T3 [4]) | Potency (C33A) | Potency (CAOV3) | Potency (CASKI) | Potency (Es-2) | Potency (HeLa) | Potency (JEG-3) | Potency (OV90) | Potency (PA-1)

COC1=CC(=O)O/C1=C(/OC)[C@@H]1O[C@H]1c1ccccc1
inactive: max response (CRL-7250) -14.3% | outcome (HaCat [1]) | max response (KB-3-1) -13.4% | max response (NIH3T3 [2]) -27.3% | outcome (HACAT [3]) | Potency (C33A) | Potency (CAOV3) | Potency (CASKI) | Potency (Es-2) | Potency (HeLa) | Potency (Hek293T) | Potency (JEG-3) | Potency (OV90)

C=C(CCC1C(C)(O)CCC2C(C)(C)C(O)CCC12C)C(O)CO (centres undefined)
inactive: max response (CRL-7250) -26.3% | outcome (HaCat [1]) | max response (KB-3-1) -9.88% | max response (NIH3T3 [2]) -4.7% | outcome (HACAT [3]) | Potency (C33A) | Potency (CAOV3) | Potency (CASKI) | Potency (Es-2) | Potency (HeLa) | Potency (Hek293T) | Potency (JEG-3) | Potency (OV90) | Potency (PA-1)

CC(=O)O[C@@H]1C[C@@]2(C)C(CC[C@]3(C)C2CC=C2C4CC(C)(C)CC[C@]4(C(=O)O)CC[C@]23C)C(C)(C)[C@H]1O (some centres undefined)
inactive: max response (CRL-7250) 3.23% | outcome (HaCat [1]) | max response (KB-3-1) -16.7% | max response (NIH3T3 [2]) -4.52% | outcome (HACAT [3]) inactive [at 17.4 µM] | Potency (C33A) | Potency (CAOV3) | Potency (CASKI) | Potency (Es-2) | Potency (HeLa) | Potency (Hek293T) | Potency (JEG-3) | Potency (OV90) | Potency (PA-1)
